CBFb RUNX1 block: qHTS Assay for Compounds Blocking the Interaction Between CBF-beta and RUNX1 for the Treatment of Acute Myeloid Leukemia; AlphaScreen CBFb-His/RUNX1-biotin binding, biochemical; Potency, µM (doses to about 59.8 µM), for inactives: top-dose activity, negative = inhibition, actives largely listed as inhibitors; 230,000 tested, under 10 active; note: % of control where 0% means no effect
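CBF-beta (His) and RUNX1 (biotin), 30 nM each; 20 min preassociation; + compound, 15 min; + beads 50 ng each (Ni, streptavidin), 90 min; RT; AlphaScreen read.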
TRHR enhancer: qHTS for Small Molecule Agonists and Allosteric Enhancers of Human TRH Receptor: Primary Screen for Enhancers | Thyrotropin-releasing hormone receptor (Homo sapiens), P34981 | TRHR cells, fluo-8 calcium fluorescence, EC20 TRH enhancement | enhancement, % at 2 µM | 360,000 tested, 0.66% active; in the data active = enhancement above about 30%; note: 0% is about no effect
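Enhancer read-out: after compound pinning and an initial kinetic agonist-mode read, an EC20 of TRH (10 nM final) was injected and fluo-8 calcium signal (Ex 480/Em 530) followed at 1 s/cycle for 100 cycles in TRHR-expressing cells.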
TRHR agonist: qHTS for Small Molecule Agonists and Allosteric Enhancers of Human TRH Receptor: Primary Screen for Agonists; activation, % at 2 µM; 360,000 tested, 0.18% active; Thyrotropin-releasing hormone receptor (Homo sapiens), P34981; TRHR cells, calcium flux fluo-8, FDSS agonist mode; AID 493084, 2011; in the data active = activation above about 30%; note: 0% is about no effect
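Read-out: compound-evoked intracellular calcium rise in TRHR cells, fluo-8 dye, kinetic FDSS fluorescence at 1 s/cycle following a 10-cycle baseline. Cells cultured overnight before dye loading (30 min–1.5 h, RT).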
MBNL1 CUG block: qHTS Assay for Inhibitors of MBNL1-poly(CUG) RNA binding; TR-FRET MBNL1-His/biotin-(CUG)12 binding, 665/545 ratio; Potency, µM (highest dose often 57.5 µM), for inactives: top-dose activity change, negative = inhibition, usual class: inhibitors; 280,000 tested, 0.036% active; AID 2675, 2010; active = well fitted inhibition curve with a large enough effect in the signal ratio, with a control signal flat, not every such curve was filed as active; inconclusive = small, poorly fitted or top-dose-only effect, or effect the other way, or a change in a side signal; inactive = no such curve, though single readings can be large or run the other way; the % refers to the signal ratio; note: potency is the fitted concentration of half-maximal effect; % is set by controls: 0 for no effect and ±100 for the full control effect
Target sequence (Q9NR56 whole entry, looked up): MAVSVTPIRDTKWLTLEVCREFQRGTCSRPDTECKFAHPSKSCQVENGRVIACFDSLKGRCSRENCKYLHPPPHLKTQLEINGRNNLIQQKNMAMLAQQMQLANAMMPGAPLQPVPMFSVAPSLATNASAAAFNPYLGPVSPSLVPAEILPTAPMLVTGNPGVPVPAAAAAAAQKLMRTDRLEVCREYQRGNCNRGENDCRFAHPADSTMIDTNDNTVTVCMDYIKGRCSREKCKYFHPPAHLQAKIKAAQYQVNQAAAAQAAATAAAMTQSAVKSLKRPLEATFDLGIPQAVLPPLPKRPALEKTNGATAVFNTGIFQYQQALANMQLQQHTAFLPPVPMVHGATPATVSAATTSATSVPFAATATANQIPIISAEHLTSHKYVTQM
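MBNL1-His + Biotin-(CUG)12, cpd titration 92 nM–58 uM; Tb anti-His Ab 0.055 ng/ul, SA-XL665 5 nM (final); 60 min RT; ratiometric 665/545 nm, Ex 340 nm; normalized to buffer and full-complex controls.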
Epigenetic derep: Quantitative High-Throughput Screen for Regulators of Epigenetic Control. 280,000 tested, 0.2% active. Potency, µM (titrated, usually from 53.9 µM), for inactives: at the top dose GFP activation, hits mostly activators. AID 1865, 2009. murine LDR cells, GFP reporter derepression, 30 h; note: potency is the fitted concentration of half-maximal effect; % of control where 0% means no effect; nearly all actives have a fitted effect of over 60% in size
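GFP-positive cell count by laser-scanning cytometry (objects 20–120 um) after 30 h, 37 C compound exposure of murine LDR cells; reporter is CMV-GFP integrated at a silenced locus, inducible by HDAC or DNMT inhibitors.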
IL2 activator: qHTS of IL-2 Activators; IL-2 activation reporter assay, cell-based qHTS; stimulated with anti-CD3/CD4/CD28 beads; in transgenic mouse T cells; activation, % (series mostly up to about 46 µM); 360,000 tested, 0.065% active; AID 652025, 2013; in the data active = activation above about 50%; inconclusive = mostly about 30% to 49%; note: 0% is about no effect
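First, unstimulated transgenic mouse T cells were exposed to compound for 60 min. Next, anti-CD3/anti-CD4-coated beads with anti-CD28 were added. Finally, after 18 h at 37 degrees C, EGFP and DsRed were imaged.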
An asterisk follows results filed as active; ? = inconclusive; / = no result given; [ ] = dose if it differs, or a comment. Most compounds without a hit are left out; they make up all but 0.88% or so of the library. Unless noted, calls come from the whole dose curve; as a rule, active = well fitted curve in the direction sought with a large enough effect; inconclusive = small, poorly fitted or top-dose-only effect, or another doubt; inactive = no such curve, though single readings can be large; an effect the other way counts as inactive or inconclusive.

SMILES	CBFb RUNX1 block	TRHR enhancer	TRHR agonist	MBNL1 CUG block	Epigenetic derep	IL2 activator
CC(C)c1ccc(S(=O)(=O)c2nnn3c2nc(N2CCOCC2)c2sccc23)cc1	/	3	0	/	-7%	/
Cc1cccc(NCc2ccc(O)c3ncccc23)c1C	/	3	1	16%	10%	-1
CC1(C)Cc2c(C#N)c(N3CCN(C(=O)c4ccccc4)CC3)nc(-c3ccco3)c2CS1	-3%	33*	-1	42%	-1%	-1
COc1ccc(CNC(=O)c2ccc(Cn3nc(C)c([N+](=O)[O-])c3C)o2)cc1	?	-2	2	40%	4.5µM*	-4
O=C(CCN1C(=O)/C(=C/C=C/c2ccccc2)SC1=S)Nc1cccnc1	-5%	-1	0	23%	2%	69*
Cc1nnc2c3ccccc3nc(Nc3ccccc3C(=O)O)n12	/	3	-1	/	3%	/
O=c1[nH]c(Nc2ccccc2Cl)cc2ccccc12	/	/	/	/	/	1
COc1ccc(-c2c(C)nn3c(-c4ccccc4)cc(C)nc23)cc1OC	/	36*	1	/	1%	/
COc1cc2c(cc1OC)n(CC(=O)c1ccc(F)cc1)c(=O)n1nc(CCn3nc(C)cc3C)nc21	/	36*	0	/	-1%	/
CCCCOc1ccc(CNC(=O)c2cnc3sc(N4CCC(C)CC4)nn3c2=O)cc1	/	4	0	/	-3%	/
CCCCC(C(=O)N/N=C/c1ccccn1)C(=O)N/N=C/c1ccccn1	-3%	35*	0	/	3%	2
Cc1ccc2nc(-c3ccc(NC(=O)COC(=O)c4ccc(Br)o4)cc3)sc2c1	9%	4	0	17%	0%	3
CC1=C(SCc2ccccc2)C(=O)c2ccccc2C1=O	/	/	/	/	/	0
N#Cc1nc(Nc2cccc3ccccc23)nc(NC2CCCC2)n1	/	-6	2	/	/	/
COc1ccc(-n2cc(-c3ccccc3)nc2SCC(=O)Nc2ccccc2)cc1Cl	/	-1	8	/	-1%	/
CC(C)n1c(NCc2ccc(Cl)cc2)nc2ccccc21	7%	40*	0	-3%	0%	0
O=[N+]([O-])c1cccc(CP(=O)(c2ccccc2)c2ccccc2)c1	/	1	-4	/	/	0
Cc1cc(F)ccc1NC(=O)C(C(C)C)N1Cc2ccccc2C1=O (stereo unspecified)	/	3	0	/	0%	/
Cc1ccc(-c2ccc(C3C(C#N)=C(N)Oc4n[nH]c(C)c43)o2)cc1 (stereo unspecified)	4%	2	0	-17%	?	-2
CCc1ccccc1NC(=O)Cn1c(=O)n(CCCS(=O)(=O)C2CCCCC2)c(=O)c2ccccc21	/	0	-1	/	1%	/
COc1cc2c3nnc(-c4ccc(F)cc4)c-3cn(Cc3cccc(C)c3)c2cc1OC	12%	2	0	-2%	3.5µM*	218*
CC(C)(C)c1ccc(Oc2nc3ccccn3c(=O)c2/C=C(\C#N)c2nc3ccccc3[nH]2)cc1	/	1	1	/	25µM*	/
CCN(CC(=O)Nc1cc(C)nn1-c1nc(C)cc(C)n1)Cc1ccccc1	-2%	33*	-1	-7%	-1%	-1
N#C/C(=C\c1ccccc1)c1nc(-c2cc3c(ccc4ccccc43)oc2=O)cs1	/	-3	-1	/	-1%	/
COc1cc(OC)cc(-c2nc3nc(C)c(CCC(=O)Nc4cc(C)cc(C)c4)c(C)n3n2)c1	/	6	0	/	0%	/
SMILES	CBFb RUNX1 block	TRHR enhancer	TRHR agonist	MBNL1 CUG block	Epigenetic derep	IL2 activator
Clc1ccccc1C1CC(c2ccccc2)=Nc2ccccc2N1 (stereo unspecified)	-9%	-6	0	/	0%	77*
Cc1cccc(OCc2nc(CC(=O)Nc3ccc(C)cc3C)cs2)c1	/	3	-1	/	-3%	/
Cc1cccc2cc(C#N)c(SCC(=O)N3CC(=O)Nc4ccccc43)nc12	-1%	-3	11	56%	20µM*	0
CCc1cc2c(N=Nc3c(O)[nH]c4ccccc34)ncnc2s1	0%	-1	0	/	22µM*	68*
Cc1ccc(NC(=O)CS(=O)CC(=O)N2CCN(c3ccccc3)CC2)cc1 (stereo unspecified)	/	31*	0	2%	/	-2
C#CCN1C(=O)S/C(=C\c2ccc(-c3ccc(Cl)c(C(=O)O)c3)o2)C1=O	/	32*	1	18%	/	0
CCc1cccc(NC(=O)Cn2c(=O)n(-c3ccccc3C)c(=O)c3c2c2cc(C)ccc2n3C)c1	/	0	0	/	2%	/
O=c1c2ccccc2n(Cc2cccc(Cl)c2)c(=O)n1CCc1ccccc1	/	3	2	/	-2%	/
Cc1ccc2c(C)nc(Nc3nc(CSc4nc5ccccc5[nH]4)cc(=O)[nH]3)nc2c1	-3%	-3	0	9%	35µM*	-2
COc1ccc(Nc2c3c(nc4ccc(NC(=O)c5ccc(F)cc5)cc24)CCCC3)cc1OC	/	42*	-1	/	1%	/
COc1ccccc1N1CCN(C(=O)CSc2nc3ccccc3nc2N2CCCCC2)CC1	/	-1	0	-7%	/	-3
COc1cc(CC(=O)OCC(=O)Nc2ccccc2C#N)cc(OC)c1OC	/	8	0	/	/	0
Cn1cnc([N+](=O)[O-])c1Oc1cccc2ccccc12	-2%	37*	-1	12%	?	0
CCCn1c(=O)c(F)cn(Cc2ccc(OC)c([N+](=O)[O-])c2)c1=O	1%	/	/	19%	0%	-1
COc1ccc(NC(=O)c2ccc3ncsc3c2)cc1	/	35*	-1	18%	/	-2
COc1ccc(/C(O)=C/c2nc3ccccc3n(-c3ccccc3)c2=O)cc1	3%	2	23	2%	25µM*	1
CCn1c(-c2ccco2)n[nH]c1=S	8%	0	0	4%	-1%	0
COc1ccccc1NC(=O)C(C)N(C)CCOc1ccccc1 (stereo unspecified)	/	19	-1	-6%	/	-1
Cc1cccc(Oc2nc3c(C)cccn3c(=O)c2/C=C(\C#N)c2nc3ccccc3[nH]2)c1	/	-3	1	/	7.1µM*	/
Cc1ccc(S(=O)(=O)c2cc3cc(C(=O)Nc4ccc(C)cc4C)ccc3oc2=O)cc1	/	31*	0	/	1%	/
COc1ccc(NC(=O)C(OC(=O)CNC(=O)c2ccccc2)c2ccccc2)cc1Cl (stereo unspecified)	/	-2	-3	/	/	/

Screens (PubChem)
